Bioassay records from PubChem BioAssay.
An excerpt weighted towards active compounds, which were near 7.5% of everything screened.
FLuc modulator = inhibits or activates purified firefly luciferase, miR-21 counter-screen. 360,000 compounds, 6.9% hits. P08659. Potency, µM (top dose mostly 57.5 µM), actives largely listed as inhibitors. purified FLuc, Km substrates, luminescence inhibition. AID 588342; further: nearly all actives have a fitted effect of over 55% in size
Target sequence (P08659 whole entry, looked up): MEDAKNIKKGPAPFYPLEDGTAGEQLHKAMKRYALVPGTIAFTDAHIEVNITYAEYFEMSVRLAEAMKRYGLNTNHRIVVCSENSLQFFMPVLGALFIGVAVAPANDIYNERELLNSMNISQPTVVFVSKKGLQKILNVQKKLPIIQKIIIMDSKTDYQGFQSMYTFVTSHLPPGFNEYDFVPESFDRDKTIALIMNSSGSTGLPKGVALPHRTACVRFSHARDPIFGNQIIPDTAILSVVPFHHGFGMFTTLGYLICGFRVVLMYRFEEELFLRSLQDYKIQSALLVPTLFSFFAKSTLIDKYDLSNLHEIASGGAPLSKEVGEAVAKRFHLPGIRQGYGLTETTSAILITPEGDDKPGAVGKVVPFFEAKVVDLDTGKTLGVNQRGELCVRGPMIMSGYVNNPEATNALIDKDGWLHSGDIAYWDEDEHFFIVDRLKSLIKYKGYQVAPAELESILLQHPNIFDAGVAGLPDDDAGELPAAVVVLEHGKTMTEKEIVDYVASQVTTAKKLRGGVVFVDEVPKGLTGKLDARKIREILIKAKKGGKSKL
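Purified P. pyralis luciferase, 10 nM final, with Km-level 10 uM D-luciferin and 10 uM ATP in 50 mM Tris acetate pH 7.5, 10 mM Mg acetate, 0.01% Tween-20, 0.05% BSA; 6-point qHTS titration about 60 µM downward; luminescence read.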
SMN2 splice up = enhancers of SMN2 splice variant expression. HEK293 SMN2-luciferase splicing reporter, luminescence, 30-36 h. Potency, µM (top dose mostly 46.1 µM), usual class: activators. 210,000 compounds, 2.8% hits. AID 1458; further: nearly all actives have a fitted effect of over 55% in size
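qHTS luciferase splicing reporter: luminescence rises when SMN2 exon 7 is included in transfected HEK293 cells. Compound exposure lasted 30-36 h at 37C, with 4.5 mM final sodium butyrate as control, followed by a ONE-Glo read.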
Rab9 prom act = activators of Rab9 promoter | Huh7 Rab9 promoter-luciferase reporter, luminescence, 24 h | Potency, µM (top dose mostly 9.22 µM), hits mostly activators | 320,000 compounds, 2.8% hits | AID 485297; further: nearly all actives have a fitted effect of over 60% in size
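Steps: seed 1500 Huh7 Rab9-luc cells per well, rest 2 h at 37 °C; add compound in DMSO; incubate 24 h; add luciferase reagent, 10 min ambient; read luminescence.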
ELG1 genotoxic = induces genotoxicity in HEK293T cells with luciferase-tagged ELG1. Potency, µM (top dose mostly 46 µM), hits mostly activators. 330,000 compounds, 1.3% hits. AID 504466. HEK293T ELG1-luciferase reporter, luminescence, 16 h; further: nearly all actives have a fitted effect of over 60% in size
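Genotoxicity was scored as increased ELG1-luciferase reporter signal, measured by ONE-Glo luminescence (30 min, room temperature). Compound or vehicle exposure of the HEK293T reporter cells lasted 16 hr at 37°C.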
NPC1 prom act = activates the NPC1 promoter. Potency, µM (series often up to 9.22 µM), hits mostly activators. 320,000 compounds, 2.4% hits. Huh7 NPC1 promoter luciferase reporter, 24 h; further: nearly all actives have a fitted effect of over 60% in size
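Stable NPC1-promoter luciferase Huh7 line; cpd (DMSO) 24 h, 37 °C, 5% CO2; Amplite luciferase reagent 10 min RT; luminescence readout. qHTS format.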
Large screens that a line does not name were inactive. The call rests on the fitted dose curve; in most records, active means well fitted curve in the direction sought with a large enough effect; inconclusive means small, poorly fitted or top-dose-only effect, or another doubt; inactive means no such curve, though single readings can be large; an effect the other way counts as inactive or inconclusive.

O=[N+]([O-])c1cccc(-c2csc(Nc3ccccc3)n2)c1	FLuc modulator 13µM, Rab9 prom act inconclusive (no result: SMN2 splice up)
COC(=O)c1ccc(NC(=O)CSc2nnc(COc3ccc4c(c3)CCCC4)o2)cc1	none (no result: SMN2 splice up)
CC(C)c1cc(C(=O)Nc2cc(Cl)ccc2O)no1	FLuc modulator 7.6µM, SMN2 splice up 13µM, Rab9 prom act 1.6µM, ELG1 genotoxic inconclusive, NPC1 prom act 2.8µM
O=C(Nc1ccc(NC(=O)c2ccco2)c(Cl)c1)c1ccc2c(c1)OCCO2	FLuc modulator 0.477µM, Rab9 prom act 3.98µM, NPC1 prom act inconclusive (no result: SMN2 splice up)
COc1ccc2nc(N/C(N)=N/C(=S)Nc3c(C)cccc3C)nc(C)c2c1	none
Nc1c(-c2ccccn2)cnn1-c1nc(-c2ccc(F)cc2)cs1	FLuc modulator 9.5µM
COC(=O)C(Cc1ccc(OC(=O)c2ccc(C)cc2)cc1)N1Cc2ccccc2C1=O (configuration not stated)	FLuc modulator inconclusive, SMN2 splice up 16µM, Rab9 prom act inconclusive, NPC1 prom act inconclusive
O=C(O)c1cncc(C#CCC2CCCCC2)c1	FLuc modulator inconclusive, Rab9 prom act 2.8µM, NPC1 prom act inconclusive (no result: SMN2 splice up)
O=C(OCc1csc(-c2ccccc2)n1)c1ccccc1O	FLuc modulator 6µM, Rab9 prom act 4µM, ELG1 genotoxic inconclusive
CCOc1cc(/C=N\NC(=O)Cc2ccccc2)ccc1OCC(=O)Nc1ccc(C)c(C)c1	none
COc1ccc(OCC(=O)Nc2cccc(OC)c2)cc1	ELG1 genotoxic inconclusive (no result: SMN2 splice up)
C=C(C)CSc1nc(-c2ccccc2)cc(-c2ccc(OC)cc2)c1C#N	none (no result: Rab9 prom act, ELG1 genotoxic, NPC1 prom act)
CCc1ccccc1NC(=O)Cn1nnc(C(=O)NCc2ccco2)c1N	none (no result: Rab9 prom act, ELG1 genotoxic, NPC1 prom act)
O=C(Nc1nnc(C2CC2)s1)c1ccc(Cl)nc1	FLuc modulator 12µM, Rab9 prom act inconclusive, ELG1 genotoxic inconclusive, NPC1 prom act inconclusive (no result: SMN2 splice up)
O=C(COc1ccc(Cl)cc1Cl)Nc1ccc(C(=O)Nc2ccccc2C(=O)O)cc1	none (no result: SMN2 splice up)
Cc1ccc2[nH]c(SCC(=O)N3CCOCC3)nc2c1C	FLuc modulator 15.1µM, SMN2 splice up 6.31µM, Rab9 prom act 3.55µM, ELG1 genotoxic inconclusive, NPC1 prom act inconclusive
C=Cc1ccc(CSc2cc(C)nc3nc(C)nn23)cc1	none (no result: SMN2 splice up)
COc1ccc(OCc2nnc(SCC(=O)Nc3cccc(C(C)=O)c3)o2)cc1	FLuc modulator 19µM (no result: SMN2 splice up)
COc1cc(/C=C2/SC(=S)N(Cc3ccccc3)C2=O)ccc1O	FLuc modulator 27µM, ELG1 genotoxic inconclusive (no result: SMN2 splice up)
COc1cccc(-c2cc(C(=O)N3CCCCCC3)no2)c1	FLuc modulator 2.1µM, SMN2 splice up 3.2µM, Rab9 prom act 0.32µM, ELG1 genotoxic 1.5µM, NPC1 prom act 0.56µM
CCOc1ccc(-c2cc(C(=O)NCC3CCCO3)c3ccccc3n2)cc1 (configuration not stated)	FLuc modulator 5.4µM, SMN2 splice up inconclusive
CCOc1ccccc1NC(=O)C(c1ccccc1)N1CCN(C(=O)c2ccco2)CC1 (configuration not stated)	none (no result: SMN2 splice up)
O=C(Nn1cnnc1)c1cc(Br)ccc1Cl	none (no result: SMN2 splice up)
CC(=O)Nc1cc(-c2nc3cc(Cl)ccc3o2)ccc1C	none (no result: SMN2 splice up, Rab9 prom act, ELG1 genotoxic, NPC1 prom act)
O=C(CCn1c2c(c3ccccc31)CCCC2)NNC(=O)c1ccccc1C(=O)O	FLuc modulator 27µM (no result: SMN2 splice up)
COc1ccc(C)cc1NC(=O)c1nnn(Cc2cccc(C(F)(F)F)c2)c1N	none
COc1ccc(NS(=O)(=O)c2ccc3c(c2)n(C)c(=O)n3C)cc1	none
O=C(Nc1ccccc1)C12CC1/C(=N\O)c1ccccc1O2 (configuration not stated)	none (no result: FLuc modulator, Rab9 prom act, ELG1 genotoxic, NPC1 prom act)
Cc1ccc(-n2c(=O)[nH]c3sc4c(c3c2=O)CCCC4)cc1	FLuc modulator inconclusive (no result: Rab9 prom act, ELG1 genotoxic, NPC1 prom act)
Cn1c(-c2nnn(-c3ccc(F)cc3)n2)cc2ccccc21	FLuc modulator 1.3µM, Rab9 prom act 4µM, ELG1 genotoxic 5.2µM, NPC1 prom act inconclusive (no result: SMN2 splice up)
